The record followed here is ChEMBL document CHEMBL2218924, “A broad activity screen in support of a chemogenomic map for kinase signalling research and drug discovery” (Biochem J, 2013).

As a reminder, the residual activity is the signal under treatment as a percentage of the control signal.

For experiment [1], the target named is Protein kinase C eta type (Homo sapiens) (UniProt P24723). The conditions noted are these: at 1 µM.
The target is the same in experiment [2]. The following applies: at 10 µM.
Experiment [3] addresses Protein kinase C theta type (Homo sapiens) (UniProt Q04759). The conditions noted are these: at 1 µM.
Experiment [4] has the same target. The conditions noted are these: at 10 µM.
The target of experiment [5] is T1, Protein kinase C iota type (Homo sapiens) (UniProt P41743).
T1 sequence (whole entry): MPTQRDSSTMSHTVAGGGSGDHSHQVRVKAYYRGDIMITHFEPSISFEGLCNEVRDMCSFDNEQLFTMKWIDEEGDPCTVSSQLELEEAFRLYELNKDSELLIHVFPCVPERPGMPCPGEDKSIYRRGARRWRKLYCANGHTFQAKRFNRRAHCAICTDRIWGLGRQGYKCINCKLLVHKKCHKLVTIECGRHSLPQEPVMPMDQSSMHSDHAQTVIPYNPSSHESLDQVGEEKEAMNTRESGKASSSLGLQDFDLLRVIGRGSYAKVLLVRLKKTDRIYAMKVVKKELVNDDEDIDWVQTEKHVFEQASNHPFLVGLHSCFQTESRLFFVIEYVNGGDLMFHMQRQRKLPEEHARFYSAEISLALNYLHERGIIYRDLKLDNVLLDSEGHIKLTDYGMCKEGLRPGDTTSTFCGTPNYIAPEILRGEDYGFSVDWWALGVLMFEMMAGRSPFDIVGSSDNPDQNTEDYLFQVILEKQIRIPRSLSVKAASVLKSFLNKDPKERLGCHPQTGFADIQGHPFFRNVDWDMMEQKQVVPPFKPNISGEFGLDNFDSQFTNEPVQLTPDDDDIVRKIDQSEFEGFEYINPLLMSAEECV
The conditions noted are these: at 1 µM.

The target in experiment [6] is T1, Protein kinase C iota type (Homo sapiens). The following applies: at 10 µM.
For experiment [7], the target named is T2, Serine/threonine-protein kinase D1 (Homo sapiens) (UniProt Q15139).
T2 sequence (whole entry): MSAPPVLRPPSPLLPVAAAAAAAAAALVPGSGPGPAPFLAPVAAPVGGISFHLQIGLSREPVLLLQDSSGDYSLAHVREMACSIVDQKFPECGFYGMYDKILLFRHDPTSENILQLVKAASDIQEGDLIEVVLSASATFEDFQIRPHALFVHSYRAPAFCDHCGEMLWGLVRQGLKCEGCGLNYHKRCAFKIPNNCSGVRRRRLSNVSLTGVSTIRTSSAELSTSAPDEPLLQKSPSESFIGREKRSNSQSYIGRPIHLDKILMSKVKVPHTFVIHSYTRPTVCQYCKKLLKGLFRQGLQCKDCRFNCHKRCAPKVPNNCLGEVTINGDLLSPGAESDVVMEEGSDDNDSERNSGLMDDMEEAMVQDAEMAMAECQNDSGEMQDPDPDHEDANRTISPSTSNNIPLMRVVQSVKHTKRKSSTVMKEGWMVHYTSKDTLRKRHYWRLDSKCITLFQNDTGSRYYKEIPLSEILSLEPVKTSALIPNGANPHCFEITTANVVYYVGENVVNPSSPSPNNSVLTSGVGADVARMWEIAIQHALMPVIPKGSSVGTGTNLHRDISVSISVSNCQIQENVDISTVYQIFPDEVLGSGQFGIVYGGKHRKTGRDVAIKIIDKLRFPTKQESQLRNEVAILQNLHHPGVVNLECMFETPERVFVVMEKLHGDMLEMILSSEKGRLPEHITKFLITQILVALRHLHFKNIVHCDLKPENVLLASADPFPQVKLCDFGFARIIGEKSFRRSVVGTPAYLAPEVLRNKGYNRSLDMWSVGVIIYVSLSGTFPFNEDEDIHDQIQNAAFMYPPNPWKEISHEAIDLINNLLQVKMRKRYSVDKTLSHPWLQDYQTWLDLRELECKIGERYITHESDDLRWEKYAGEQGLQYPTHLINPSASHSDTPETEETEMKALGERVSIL
The conditions noted are these: at 1 µM.

For experiment [8], the target named is T2, Serine/threonine-protein kinase D1 (Homo sapiens). The following applies: at 10 µM.
Experiment [9] concerns the target T3, Serine/threonine-protein kinase D2 (Homo sapiens) (UniProt Q9BZL6).
T3 sequence (whole entry): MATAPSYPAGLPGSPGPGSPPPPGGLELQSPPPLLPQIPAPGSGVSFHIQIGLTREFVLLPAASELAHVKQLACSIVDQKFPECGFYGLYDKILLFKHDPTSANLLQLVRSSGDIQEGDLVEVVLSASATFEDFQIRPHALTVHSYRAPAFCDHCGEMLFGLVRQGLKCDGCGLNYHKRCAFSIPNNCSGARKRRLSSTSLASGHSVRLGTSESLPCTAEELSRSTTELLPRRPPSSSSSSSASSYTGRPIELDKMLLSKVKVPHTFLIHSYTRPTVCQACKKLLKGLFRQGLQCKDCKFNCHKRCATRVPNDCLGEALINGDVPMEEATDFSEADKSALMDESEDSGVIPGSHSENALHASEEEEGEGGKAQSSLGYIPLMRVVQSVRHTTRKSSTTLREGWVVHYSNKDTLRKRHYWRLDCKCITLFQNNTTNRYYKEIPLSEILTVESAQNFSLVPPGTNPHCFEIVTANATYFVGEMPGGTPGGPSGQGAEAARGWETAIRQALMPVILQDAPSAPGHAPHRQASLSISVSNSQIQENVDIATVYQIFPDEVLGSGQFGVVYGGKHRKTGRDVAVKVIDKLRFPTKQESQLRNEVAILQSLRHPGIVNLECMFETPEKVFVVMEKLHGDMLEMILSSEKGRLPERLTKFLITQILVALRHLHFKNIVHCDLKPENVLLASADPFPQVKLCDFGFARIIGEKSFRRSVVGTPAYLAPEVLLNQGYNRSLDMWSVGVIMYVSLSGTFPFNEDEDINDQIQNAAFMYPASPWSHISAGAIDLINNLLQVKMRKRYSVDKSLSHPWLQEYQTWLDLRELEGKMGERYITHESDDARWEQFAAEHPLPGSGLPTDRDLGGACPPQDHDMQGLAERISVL
The following applies: at 1 µM.

The target of experiment [10] is T3, Serine/threonine-protein kinase D2 (Homo sapiens). The following applies: at 10 µM.

Sequence of Protein kinase C theta type (Homo sapiens) (Q04759 whole entry, looked up): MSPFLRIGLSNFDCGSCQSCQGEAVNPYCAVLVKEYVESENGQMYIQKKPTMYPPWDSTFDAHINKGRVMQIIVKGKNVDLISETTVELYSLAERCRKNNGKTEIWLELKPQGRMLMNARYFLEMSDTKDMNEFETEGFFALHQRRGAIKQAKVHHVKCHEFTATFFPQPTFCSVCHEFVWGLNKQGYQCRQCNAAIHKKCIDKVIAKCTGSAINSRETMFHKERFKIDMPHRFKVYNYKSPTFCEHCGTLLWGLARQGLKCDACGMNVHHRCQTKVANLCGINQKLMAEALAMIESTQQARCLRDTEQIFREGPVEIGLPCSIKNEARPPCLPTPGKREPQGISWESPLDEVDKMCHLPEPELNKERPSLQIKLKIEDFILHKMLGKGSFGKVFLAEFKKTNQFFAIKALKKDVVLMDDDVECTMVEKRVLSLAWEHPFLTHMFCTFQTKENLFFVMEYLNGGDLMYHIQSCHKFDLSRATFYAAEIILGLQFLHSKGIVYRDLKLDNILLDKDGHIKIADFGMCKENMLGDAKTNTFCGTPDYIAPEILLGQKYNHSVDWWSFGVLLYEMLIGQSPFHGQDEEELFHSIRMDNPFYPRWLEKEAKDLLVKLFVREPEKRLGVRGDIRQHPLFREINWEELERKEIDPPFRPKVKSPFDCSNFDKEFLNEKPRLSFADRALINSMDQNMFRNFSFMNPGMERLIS
Sequence of Protein kinase C eta type (Homo sapiens) (P24723 whole entry): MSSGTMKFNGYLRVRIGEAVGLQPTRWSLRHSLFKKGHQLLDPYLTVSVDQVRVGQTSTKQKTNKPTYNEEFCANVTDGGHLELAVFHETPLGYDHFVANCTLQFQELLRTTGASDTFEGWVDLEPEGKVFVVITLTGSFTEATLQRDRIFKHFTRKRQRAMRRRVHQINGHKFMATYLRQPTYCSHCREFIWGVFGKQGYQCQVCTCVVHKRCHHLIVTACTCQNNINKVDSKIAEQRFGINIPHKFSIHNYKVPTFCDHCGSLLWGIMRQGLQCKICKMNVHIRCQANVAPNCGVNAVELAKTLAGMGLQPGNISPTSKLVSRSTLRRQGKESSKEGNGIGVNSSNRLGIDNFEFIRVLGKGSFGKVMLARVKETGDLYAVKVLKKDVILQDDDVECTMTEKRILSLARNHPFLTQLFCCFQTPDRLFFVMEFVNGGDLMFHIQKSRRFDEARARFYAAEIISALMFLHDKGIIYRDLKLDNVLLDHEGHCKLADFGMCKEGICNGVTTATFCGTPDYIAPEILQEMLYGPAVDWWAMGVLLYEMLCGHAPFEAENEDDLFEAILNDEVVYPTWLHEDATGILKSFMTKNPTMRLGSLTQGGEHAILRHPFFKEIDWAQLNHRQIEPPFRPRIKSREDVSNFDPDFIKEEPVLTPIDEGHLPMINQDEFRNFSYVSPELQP

Regarding `N#C/C(=C(\N)Sc1ccc(N)cc1)c1ccccc1C(F)(F)F`, the residual activity was 76% in experiment [1]; 83% in [2]; 84% in [3]; 77% in experiment [4]; 106% (inactive) in [5]; 108% in [6]. In addition, the residual activity came out at 82% in experiment [7], 68% in experiment [8], 109% in experiment [9] and 100% in [10].

As for `CO[C@H]1[C@@H](OC)C[C@H](C)[C@@H](OC)C2=CC(=O)C=C(NC(=O)/C(C)=C/C=C/[C@H](OC)[C@@H](OC(N)=O)/C(C)=C/[C@@H]1C)C2=O`, the residual activity in experiment [1] was 118%; in [2] it was 83%; in [3], 100%; in experiment [4] it was 98%; in [5], 92% (inactive); in experiment [6], 71%. Also, the residual activity in [7] is 119%; in experiment [8], 102%; in [9], 102%; in experiment [10] it was 110%.

`CC(C)n1cnc2/c(=N/c3cccc(Cl)c3)nc(NCCO)[nH]c21`: the residual activity is 87% in experiment [1]; 75% in [2]; 69% in [3]; 35% in experiment [4]; 110% (inactive) in experiment [5]; 103% in experiment [6]. In addition, the residual activity came out at 77% in [7], 57% in experiment [8], 96% in experiment [9] and 93% in [10].

Regarding `Ic1cccc(CSc2nnc(-c3ccncc3)o2)c1`, the residual activity was 59% in experiment [1]; 62% in experiment [2]; 68% in [3]; 58% in experiment [4]; 109% (inactive) in [5]; 107% in [6]. For the same compound, the residual activity was 72% in experiment [7], 71% in experiment [8], 97% in experiment [9] and 98% in experiment [10].

`COc1ccc(OC)c2c(=S)c3ccccc3[nH]c12`: the residual activity is 77% in [1]; 63% in [2]; 81% in experiment [3]; 89% in experiment [4]; 109% (inactive) in [5]; 80% in experiment [6]. Also, the residual activity came to 96% in experiment [7], 73% in [8], 108% in experiment [9] and 84% in experiment [10].

Turning to `O=C1c2ccccc2-[n+]2ccc3c([nH]c4ccccc43)c21`, the residual activity in experiment [1] is 72%; in experiment [2], 80%; in experiment [3] it was 93%; in [4], 99%; in [5] it was 100% (inactive); in [6], 105%. Further, the residual activity in experiment [7] worked out at 83%; in experiment [8] it was 71%; in experiment [9] it was 101%; in experiment [10], 100%.

For `CC(C)n1cnc2c(NCc3ccccc3)nc(NCCCO)nc21`, the residual activity in experiment [1] is 88%; in experiment [2], 81%; in experiment [3], 91%; in experiment [4], 94%; in experiment [5] it was 109% (inactive); in experiment [6], 105%. In addition, the residual activity in [7] was found to be 91%; in experiment [8] it was 72%; in experiment [9], 103%; in experiment [10], 96%.

Regarding `c1ccc(-c2n[nH]cc2-c2ccnc3ccccc23)nc1`, the residual activity in experiment [1] is 92%; in experiment [2], 77%; in experiment [3], 97%; in experiment [4], 86%; in experiment [5] it was 81% (inactive); in [6] it was 91%. Further, the residual activity turned out to be 65% in experiment [7], 22% in [8], 101% in [9] and 66% in [10].

Turning to `CC(=O)c1ccc(N2CCOCC2)cc1O`, the residual activity in experiment [1] was 92%; in experiment [2] it was 84%; in [3], 109%; in [4] it was 102%; in experiment [5], 84% (inactive); in [6], 106%. The residual activity was determined as 92% in experiment [7], 95% in experiment [8], 93% in experiment [9] and 109% in [10].

In the case of `Oc1ccc(-c2nc(-c3ccc(F)cc3)c(-c3ccncc3)[nH]2)cc1`, the residual activity in [1] is 100%; in experiment [2], 70%; in [3] it was 101%; in experiment [4], 75%; in experiment [5], 109% (inactive); in experiment [6] it was 105%. The residual activity in experiment [7] turned out to be 94%; in [8], 36%; in experiment [9] it was 102%; in experiment [10], 81%.

In the case of `O=c1c2ccccc2[nH]c(=S)n1CCN1CCC(=C(c2ccc(F)cc2)c2ccc(F)cc2)CC1`, the residual activity in [1] was 106%; in [2], 83%; in experiment [3], 110%; in experiment [4] it was 109%; in [5], 109% (inactive); in experiment [6], 81%. Also, the residual activity was found to be 113% in experiment [7], 84% in experiment [8] and 100% in experiment [9].

As to `O=C(Nc1cccc(Nc2nccc(Nc3cccc(C(F)(F)F)c3)n2)c1)C1CC1`, the residual activity in [1] was 107%; in experiment [2], 84%; in [3], 102%; in experiment [4], 82%; in experiment [5] it was 84% (inactive); in experiment [6] it was 77%. Further, the residual activity in experiment [7] came to 101%; in experiment [8], 125%; in experiment [9], 99%; in experiment [10], 96%.

As to `O=C(O)c1ccc2c3c1cccc3c(=O)n1c3ccccc3nc21`, the residual activity in [1] is 76%; in experiment [2], 84%; in experiment [3], 109%; in experiment [4] it was 107%; in [5] it was 105% (inactive); in experiment [6] it was 92%. The residual activity in [7] came out at 110%; in experiment [8], 57%; in experiment [9] it was 101%; in experiment [10] it was 84%.

On to `Nc1n[nH]c2nnc(-c3c(-c4ccccc4)nn4ccccc34)cc12`, for which the residual activity was 56% in experiment [1]; 19% in [2]; 47% in experiment [3]; 16% in [4]; 115% (inactive) in experiment [5]; 100% in [6]. The residual activity came out at 56% in experiment [7], 12% in experiment [8], 96% in experiment [9] and 49% in [10].

Regarding `O=C1NC(=O)/C(=C\c2ccc3nccnc3c2)S1`, the residual activity in experiment [1] was 103%; in experiment [2], 78%; in experiment [3], 102%; in experiment [4] it was 81%; in [5], 89% (inactive); in experiment [6], 88%. In addition, the residual activity was found to be 103% in experiment [7], 88% in experiment [8], 108% in experiment [9] and 96% in experiment [10].

On to `CO[C@H]1C[C@@H]2CC[C@@H](C)[C@@](O)(O2)C(=O)C(=O)N2CCCC[C@H]2C(=O)O[C@H]([C@H](C)C[C@@H]2CC[C@@H](O)[C@H](OC)C2)CC(=O)[C@H](C)/C=C(\C)[C@@H](O)[C@@H](OC)C(=O)[C@H](C)C[C@H](C)/C=C/C=C/C=C/1C`, for which the residual activity in experiment [1] was 93%; in experiment [2] it was 76%; in [3], 94%; in experiment [4] it was 113%; in experiment [5] it was 89% (inactive); in experiment [6], 77%. Further, the residual activity in experiment [7] worked out at 93%; in experiment [8], 97%; in experiment [9], 102%; in experiment [10], 107%.
